A short description of test [1]: Viability qHTS for spleen associated tyrosine kinase inhibitor (SYKi) naive MV4-11 cells (AID 1963823). Note: nearly all actives have a fitted effect of over 40% in size. The method, boiled down:
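Seeding of 500 SYKi-naive MV4-11 cells per well onto pre-dispensed compounds preceded a 72 hr incubation at 37 C. Luminescent CellTiter-Glo signal, read after 10 min at room temperature, reflected viable cells.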

The nature of test [2]: Viability qHTS for spleen associated tyrosine kinase inhibitor (SYKi) drug resistant MV4-11 cells (AID 1963824). Note: nearly all actives have a fitted effect of over 35% in size. The method, boiled down: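 CellTiter-Glo luminescence, read 10 min after reagent addition, reports viability after a 72 hr compound exposure. Cells are an MV4-11 line made resistant to SYK inhibition, seeded at 500 per well onto compound-containing plates.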

Inconclusive results are not listed. Values without a mark were called inactive. Activity calls are given as the source filed them. Calls come from the whole dose curve; as a rule, active = well fitted cell-killing curve with a large enough effect; inconclusive = small, poorly fitted or top-dose-only effect, or effect the other way; inactive = no such curve, though single readings can be large or run the other way.
Potency is the fitted concentration of half-maximal effect.

In the case of `CCOC(CN1C(=O)[C@](CC(=O)Nc2ccc(C)cc2)(NC(=O)Nc2ccc(C)cc2)c2ccccc21)OCC`, the results for the Potency in test [1] and in test [2] were 18.6 µM (active) and 14.8 µM (active), respectively.

Consider `c1ccc(-c2cnn3cc(-c4ccc(OCCN5CCOCC5)cc4)cnc23)cc1`, for which the Potency in test [1] was 0.0184 µM (active); in test [2], 0.058 µM (active).

As to `C=C1C(=O)O[C@H]2C[C@@H](C)[C@@H]3CCC(=O)[C@@]3(C)C[C@H]12`, the Potency in test [1] was 4.11 µM (active); in test [2] it was 2.59 µM (active).

As for `CC(O)C1NC(=O)C2CCCN2C1=O` (stereo not drawn), the Potency entry in test [1] and in test [2] was “inactive” each time.

With `C[C@@H]1O[C@@H](O[C@H]2[C@H](O)[C@@H](O)[C@H](OC[C@H]3O[C@@H](OC(=O)[C@]45CCC(C)(C)C[C@H]4C4=CCC6[C@@]7(C)C[C@@H](O)[C@H](O)[C@@](C)(CO)C7[C@H](O)C[C@@]6(C)[C@]4(C)CC5)[C@H](O)[C@@H](O)[C@@H]3O)O[C@@H]2CO)[C@H](O)[C@H](O)[C@H]1O` (stereo partly drawn), the viability (% of control) in test [1] was 86.1% [at 9.25 µM]. Further, the viability, % of control in test [2] was 79.5% [at 9.25 µM].

Consider `COc1cc(O)cc(C)c1C(=O)OC1C(CO)OC(n2ccc(=O)[nH]c2=O)C1OC(C)=O` (stereo not drawn), for which the Potency in test [1] is 5.63 µM (active). In addition, in test [2], the Potency result was “inactive”.

On to `C=Cc1ccc(O[C@@H]2O[C@H](CO[C@@H]3O[C@@H](C)[C@H](O)[C@@H](O)[C@H]3O)[C@@H](O)[C@H](O)[C@H]2O)cc1`, for which the Potency result in test [1] and in test [2] was “inactive” in each case.

For `CC1(C)CCCC2(C)C(CO)C3CCC2C31` (stereo not drawn), the Potency entry in test [1] and in test [2] was “inactive” each time.

With `C/C(=C/CCC(CO)C1CCC2(C)C3CCC4C(C)(C)C(OC5OC(CO)C(O)C(O)C5O)CC(O)C45CC35CCC12C)COC1OC(CO)C(O)C(O)C1O` (stereo not drawn), the Potency result in test [1] and in test [2] was “inactive” each time.

With `CC1(C)CCC2(C(=O)O)C(O)CC3(C)C(=CCC4C5(C)CCC(OC6OC(CO)C(O)C(O)C6OC6OC(CO)C(O)C(O)C6OC6OCC(O)(CO)C6O)C(C)(C)C5CCC43C)C2C1` (stereo not drawn), the viability (% of control) in test [1] is 68.6% [at 9.25 µM]. Moreover, in test [2], the viability, % of control is 84.8% [at 9.25 µM].

On to `CC(C)[C@@H](C)/C=C/[C@@H](C)[C@H]1CC[C@H]2C3=CC=C4C[C@@H](O)CC[C@]4(C)[C@H]3CC[C@]12C`, for which the Potency entry in test [1] and in test [2] was “inactive” throughout.

As to `Cc1ccc(C(C)C)c(O[C@@H]2O[C@H](CO)[C@@H](O)[C@H](O)[C@H]2O)c1`, the Potency result in test [1] and in test [2] was “inactive” each time.

`CC1(C)C2CC(OC3OC(COC4OCC(O)(CO)C4O)C(O)C(O)C3O)C1(C)CC2O` (stereo not drawn): the Potency entry in test [1] and in test [2] was “inactive” each time.

As for `CC(C)C1=CC2C(CC[C@]2(C)O)[C@](C)(O)CC1` (stereo partly drawn), the Potency entry in test [1] and in test [2] was “inactive” throughout.

For the compound `C[C@@H]1COCCN1c1cc(C2(S(C)(=O)=O)CC2)nc(-c2cccc3[nH]ccc23)n1`, the Potency in test [1] was 0.58 µM (active); in test [2], 0.366 µM (active).

For the compound `C[C@@H]1C[C@@H](O)[C@@]23CO[C@]2(CO)C[C@@H](O)CC3[C@@]12CC(c1ccoc1)OC2=O` (stereo partly drawn), the Potency result in test [1] and in test [2] was “inactive” in each case.

As to `CCC(O)C(C)C1CCC(C(C)C(=O)O)O1` (stereo not drawn), the Potency entry in test [1] and in test [2] was “inactive” each time.

Consider `CC(=O)OCC1=C[C@@H]2OC(=O)C3=CO[C@@H](O[C@@H]4O[C@H](CO)[C@@H](O)[C@H](O)[C@H]4O)[C@H]1[C@@H]32`, for which the Potency result in test [1] and in test [2] was “inactive” throughout.

On to `C[C@@H]1[C@H]2[C@H](O[C@@H]3O[C@H](CO)[C@@H](O)[C@H](O)[C@H]3O)OC=C(C(=O)O)[C@H]2C[C@@H]1O`, for which the Potency entry in test [1] and in test [2] was “inactive” in each case.

Regarding `CC(=O)Oc1ccc(C2(c3ccc(OC(C)=O)cc3)Oc3ccccc3NC2=O)cc1`, the Potency is 5.8 µM (active) in test [1] and 2.99 µM (active) in test [2].

On to `COc1cc(/C=C/C(=O)O[C@H]2[C@@H]3C=CO[C@@H](O[C@@H]4O[C@H](CO)[C@@H](O)[C@H](O)[C@H]4O)[C@@H]3[C@@]3(CO)O[C@@H]23)ccc1O`, for which the Potency entry in test [1] and in test [2] was “inactive” each time.

For `CC(=O)O[C@H]1[C@H](Oc2ccccc2COC(=O)C2(O)C=CCCC2=O)O[C@H](CO)[C@@H](O)[C@@H]1O` (stereo partly drawn), the Potency entry in test [1] and in test [2] was “inactive” each time.

Regarding `COc1c/c(=C2\C=c3ccccc3=N2)[nH]/c1=C\c1[nH]c(C)cc1C`, the figures for the Potency in test [1] and in test [2] were 5.17 µM (active) and 5.8 µM (active), respectively.

Turning to `Cn1cc(Nc2cnccc2C(=O)O)c2cccnc21`, the Potency result in test [1] and in test [2] was “inactive” throughout.

Consider `CC(C)(O)c1ccn2c(-c3ccc(F)c(-c4ccc(F)cc4C#N)c3)cnc2c1F`, for which the Potency is 9.2 µM (active) in test [1] and 8.2 µM (active) in test [2].

Turning to `CCOc1cc(CC(=O)NC(CC(C)C)c2ccccc2N2CCCCC2)ccc1C(=O)O` (stereo not drawn), the Potency entry in test [1] and in test [2] was “inactive” each time.

As to `CCC(C)C(=O)O[C@H]1[C@@H](O[C@H]2O[C@H](CO)[C@@H](O)[C@H](O)[C@H]2O)O[C@H](CO)[C@@H](O)[C@@H]1O` (stereo partly drawn), the Potency entry in test [1] and in test [2] was “inactive” each time.

On to `C/C=C/C1=CC2=C(CO1)C(=O)C(C)(O)C(OC(=O)c1c(C)cc(OC)cc1O)C2` (stereo not drawn), for which the Potency in test [1] is 6.4 µM (active); in test [2], 4.04 µM (active).

Consider `C[C@H]1CC[C@@]2(OC1)O[C@H]1CC3C4CC[C@H]5C[C@@H](O)[C@H](O)C[C@]5(C)C4=CC(=O)[C@]3(C)[C@H]1[C@@H]2C` (stereo partly drawn), for which the Potency entry in test [1] and in test [2] was “inactive” each time.

These data come from PubChem BioAssay (NCATS).
